Experimental data from PubChem BioAssay (NCATS).
Values without a mark were called inactive. Inconclusive results are not listed. The source made the active and inactive calls. Unless noted, calls come from the whole dose curve.

Experiments:
[1] = molecular target: Bile acid receptor (Homo sapiens) (UniProt Q96RI1); assay: qHTS assay for small molecule agonists of farnesoid X receptor signaling (AID 588527); settings: HEK293T FXR-UAS-bla, beta-lactamase ratio, 16 h; activation: stronger effect = higher value;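 note: series mostly up to about 77 µM; 0% = vehicle basal and 100% = reference agonist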
Chain of Bile acid receptor (Homo sapiens) (Q96RI1 whole entry, looked up): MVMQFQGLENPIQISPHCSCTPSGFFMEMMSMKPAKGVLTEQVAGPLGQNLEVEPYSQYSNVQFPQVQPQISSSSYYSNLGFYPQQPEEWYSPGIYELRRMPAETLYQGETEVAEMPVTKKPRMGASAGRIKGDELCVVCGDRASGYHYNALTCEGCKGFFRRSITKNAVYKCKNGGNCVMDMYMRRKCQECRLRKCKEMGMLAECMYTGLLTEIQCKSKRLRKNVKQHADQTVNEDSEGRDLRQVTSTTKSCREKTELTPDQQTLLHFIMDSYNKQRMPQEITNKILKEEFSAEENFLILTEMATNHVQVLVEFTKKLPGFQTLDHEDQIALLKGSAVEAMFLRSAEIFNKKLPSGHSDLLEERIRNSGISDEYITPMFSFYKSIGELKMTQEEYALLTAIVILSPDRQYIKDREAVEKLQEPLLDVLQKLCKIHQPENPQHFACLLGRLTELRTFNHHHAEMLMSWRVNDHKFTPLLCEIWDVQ
In short: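 Agonist-mode beta-lactamase reporter in GeneBLAzer FXR-UAS-bla HEK293T cells, titration up to 92 uM, 16 h exposure at 37 C, CCF4 fluorescence. Response scaled to DMSO (0%) and 100 uM chenodeoxycholic acid (100%), then Hill-fitted for EC50 and efficacy.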

[2] = molecular target: Glucocorticoid receptor (Homo sapiens) (UniProt P04150); assay: qHTS assay for small molecule agonists of glucocorticoid receptor signaling (AID 588532; active = well fitted curve in the direction sought with a large enough effect in the signal ratio, with a control signal flat; the % refers to the signal ratio;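 note: 100% = dexamethasone at 0.1 µM and 0% = DMSO only wells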); settings: HeLa MMTV-bla, beta-lactamase ratio, agonist, 18 h; activation: stronger effect = higher value, percent of dexamethasone control, DMSO zero
Chain of Glucocorticoid receptor (Homo sapiens) (P04150 whole entry, looked up): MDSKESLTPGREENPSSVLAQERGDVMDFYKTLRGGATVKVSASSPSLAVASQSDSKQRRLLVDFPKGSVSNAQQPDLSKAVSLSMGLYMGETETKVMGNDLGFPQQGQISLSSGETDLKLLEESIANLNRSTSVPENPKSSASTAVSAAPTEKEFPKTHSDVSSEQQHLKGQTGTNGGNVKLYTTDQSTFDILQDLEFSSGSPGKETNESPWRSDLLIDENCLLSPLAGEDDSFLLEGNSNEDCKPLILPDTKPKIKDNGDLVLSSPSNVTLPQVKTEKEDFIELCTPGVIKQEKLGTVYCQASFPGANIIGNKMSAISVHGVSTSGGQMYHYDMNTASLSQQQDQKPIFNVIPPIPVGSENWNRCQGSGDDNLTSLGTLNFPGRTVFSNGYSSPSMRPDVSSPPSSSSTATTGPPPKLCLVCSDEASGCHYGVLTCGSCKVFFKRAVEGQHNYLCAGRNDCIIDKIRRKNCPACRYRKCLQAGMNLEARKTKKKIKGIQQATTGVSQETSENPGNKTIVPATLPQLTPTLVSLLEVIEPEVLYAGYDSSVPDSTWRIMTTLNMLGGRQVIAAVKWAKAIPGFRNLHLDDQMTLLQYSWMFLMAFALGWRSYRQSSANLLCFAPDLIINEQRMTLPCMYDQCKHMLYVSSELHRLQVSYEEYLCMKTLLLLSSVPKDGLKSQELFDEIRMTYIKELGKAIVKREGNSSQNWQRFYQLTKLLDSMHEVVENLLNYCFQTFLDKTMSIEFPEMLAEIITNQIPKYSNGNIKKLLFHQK
In short: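 MMTV-bla HeLa beta-lactamase reporter cells in 1% charcoal/dextran FBS medium, compounds up to 92 uM for 18 h at 37 C, CCF4 readout; normalized to 0.1 uM dexamethasone (100%), EC50 and efficacy from Hill fits.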

[3] = molecular target: Peroxisome proliferator-activated receptor delta (Homo sapiens) (UniProt Q03181); assay: qHTS assay for small molecule agonists of peroxisome proliferator-activated receptor delta signaling (AID 588534);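 note: 0% = DMSO basal wells and 100% = positive control agonist at 10 µM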
Chain of Peroxisome proliferator-activated receptor delta (Homo sapiens) (Q03181 whole entry, looked up): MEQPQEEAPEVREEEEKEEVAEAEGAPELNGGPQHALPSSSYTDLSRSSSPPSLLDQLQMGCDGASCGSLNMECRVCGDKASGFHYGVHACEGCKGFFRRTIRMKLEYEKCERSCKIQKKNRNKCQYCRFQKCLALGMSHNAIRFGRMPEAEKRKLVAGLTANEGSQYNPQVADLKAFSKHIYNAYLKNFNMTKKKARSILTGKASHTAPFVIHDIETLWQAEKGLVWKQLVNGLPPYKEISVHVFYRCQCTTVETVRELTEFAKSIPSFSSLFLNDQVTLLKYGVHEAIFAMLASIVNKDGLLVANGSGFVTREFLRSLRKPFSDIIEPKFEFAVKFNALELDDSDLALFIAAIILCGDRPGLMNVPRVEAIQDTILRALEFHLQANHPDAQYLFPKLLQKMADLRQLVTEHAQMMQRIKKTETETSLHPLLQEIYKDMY
In short: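 Cells carrying a PPAR-delta beta-lactamase reporter were treated with compounds for 18 h at 37 °C in agonist mode. CCF4 fluorescence was read after 2 h; EC50 and efficacy from Hill fits.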

[4] = molecular target: Vitamin D3 receptor (Homo sapiens) (UniProt P11473); assay: qHTS assay for small molecule agonists of vitamin D receptor signaling (AID 588543);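 note: 0% = DMSO basal and 100% = reference agonist control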
Chain of Vitamin D3 receptor (Homo sapiens) (P11473 whole entry, looked up): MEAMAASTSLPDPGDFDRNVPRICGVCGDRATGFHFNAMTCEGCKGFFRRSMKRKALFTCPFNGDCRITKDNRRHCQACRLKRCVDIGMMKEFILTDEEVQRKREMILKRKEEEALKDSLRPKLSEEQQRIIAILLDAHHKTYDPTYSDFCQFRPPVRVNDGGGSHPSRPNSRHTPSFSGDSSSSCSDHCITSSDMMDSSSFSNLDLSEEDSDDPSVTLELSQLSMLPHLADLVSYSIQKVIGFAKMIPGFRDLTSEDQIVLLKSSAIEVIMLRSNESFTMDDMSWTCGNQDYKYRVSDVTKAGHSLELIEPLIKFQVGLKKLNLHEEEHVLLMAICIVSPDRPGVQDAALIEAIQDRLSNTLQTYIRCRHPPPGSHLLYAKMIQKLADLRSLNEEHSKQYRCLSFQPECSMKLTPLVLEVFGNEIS
In short: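 β-lactamase reporter, VDR-UAS-bla HEK293T, agonist mode. Cells plated 5 h at 37 °C, compound titration 16 h at 37 °C, CCF4 dye 2 h RT, ratio 460/530 nm. Hill fit → EC50, efficacy vs 50 nM 1α,25-(OH)2D3.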

[5] = molecular target: Thyroid hormone receptor beta (Homo sapiens) (UniProt P10828); assay: qHTS assay for small molecule agonists of thyroid hormone receptor beta signaling (AID 588545)
Chain of Thyroid hormone receptor beta (Homo sapiens) (P10828 whole entry, looked up): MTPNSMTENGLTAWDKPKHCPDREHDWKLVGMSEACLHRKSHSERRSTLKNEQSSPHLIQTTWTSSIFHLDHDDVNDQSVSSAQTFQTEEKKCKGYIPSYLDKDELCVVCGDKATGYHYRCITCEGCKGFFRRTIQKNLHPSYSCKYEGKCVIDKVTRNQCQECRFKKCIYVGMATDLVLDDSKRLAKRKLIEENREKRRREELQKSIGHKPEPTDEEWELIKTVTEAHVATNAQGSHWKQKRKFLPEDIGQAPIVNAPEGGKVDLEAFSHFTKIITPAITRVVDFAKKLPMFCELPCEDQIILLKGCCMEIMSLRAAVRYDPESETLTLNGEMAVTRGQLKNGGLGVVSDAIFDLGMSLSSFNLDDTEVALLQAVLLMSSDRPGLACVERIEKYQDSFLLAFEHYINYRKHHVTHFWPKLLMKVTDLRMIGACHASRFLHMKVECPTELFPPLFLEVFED
In short: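 Agonist activity was read as beta-lactamase CCF4 fluorescence (405 ex, 460/530 em), scaled between DMSO (0%) and 10 nM T3 (100%), then Hill-fitted for EC50 and efficacy. HEK 293 TR-UAS-bla cells in 2% charcoal/dextran FBS medium were exposed 18 h at 37 C.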

[6] = molecular target: Thyroid hormone receptor beta (Homo sapiens) (UniProt P10828); assay: qHTS assay for small molecule antagonists of thyroid hormone receptor beta signaling (AID 588547; active = well fitted inhibition curve with a large enough effect in the signal ratio, with a control signal flat, not every such curve was filed as active; the % refers to the signal ratio;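 note: cells stimulated with 0.4 nM T3 agonist during compound exposure; series mostly up to about 77 µM; % is set by controls: 0 for no effect and ±100 for the full control effect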); settings: TR-UAS-bla HEK293, beta-lactamase ratio, antagonist mode, 18 h
In short: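 TR-UAS-bla GripTite HEK293 cells in 2% charcoal/dextran FBS medium; compounds 0.59 nM to 92 uM with T3 at 0.4nM final, 18 h at 37 C. Beta-lactamase read by CCF4 fluorescence (460/530 nm); Hill fits gave IC50 and efficacy.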

[7] = qHTS assay for small molecule activators of the p53 signaling pathway (AID 651743; active = well fitted activation curve with a large enough effect in the signal ratio, not every such curve was filed as active; the % refers to the signal ratio; note: series mostly up to about 92 µM; % of control where 0% means no effect); settings: HCT-116 p53RE-bla, beta-lactamase FRET ratio, 16 h; activation: stronger effect = higher value
In short: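 p53RE-bla HCT-116 cells carrying a beta-lactamase reporter under p53 response elements were exposed to compounds for 16 hours at 37 C. Reporter activity read as fluorescence after 2 hours at room temperature with LiveBLAzer B/G FRET substrate.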

[8] = qHTS assay for small molecule activators of the nuclear factor-kappa B (NF-kB) signaling pathway (AID 651749; active = well fitted activation curve with a large enough effect in the signal ratio; the % refers to the signal ratio; note: series mostly up to about 77 µM; % of control where 0% means no effect); settings: NF-kB-bla ME-180 cells, beta-lactamase FRET ratio, 16 h; activation: stronger effect = higher value
In short: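 NF-kB-bla ME-180 cells carrying a beta-lactamase reporter under an NF-kB response element, 2,000 cells/well, exposed to compound for 16 hr at 37C; FRET-based beta-lactamase fluorescence read-out of pathway activation.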

[9] = qHTS assay for environmental chemicals that activate the Aryl hydrocarbon Receptor (AhR) signaling pathway (AID 651777; active = well fitted curve in the direction sought with a large enough effect; an effect the other way counts as inactive or inconclusive; note: % of control where 0% means no effect; nearly all actives have a fitted effect of over 15% in size); settings: 1A2-DRE human hepatoma cells, luciferase, 24 h; activation: stronger effect = higher value
In short: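 Luminescence (One-Glo, 30 min, room temperature) reports AhR-driven luciferase in stably transfected human hepatoma cells bearing DRE and CYP1A2 promoter. Cells (1,200/well) were treated with compound for 24 hr at 37 C in qHTS format.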

[10] = molecular target: Peroxisome proliferator-activated receptor alpha (Homo sapiens) (UniProt Q07869); assay: qHTS assay for small molecule agonists of the peroxisome proliferator-activated receptor alpha (PPARalpha) signaling pathway (AID 651778; active = well fitted curve in the direction sought with a large enough effect; an effect the other way counts as inactive or inconclusive; note: % of control where 0% means no effect); settings: PathHunter PPARalpha complementation, chemiluminescence, 6 h; max response: stronger effect = higher value
Chain of Peroxisome proliferator-activated receptor alpha (Homo sapiens) (Q07869 whole entry, looked up, the tested form may be a part): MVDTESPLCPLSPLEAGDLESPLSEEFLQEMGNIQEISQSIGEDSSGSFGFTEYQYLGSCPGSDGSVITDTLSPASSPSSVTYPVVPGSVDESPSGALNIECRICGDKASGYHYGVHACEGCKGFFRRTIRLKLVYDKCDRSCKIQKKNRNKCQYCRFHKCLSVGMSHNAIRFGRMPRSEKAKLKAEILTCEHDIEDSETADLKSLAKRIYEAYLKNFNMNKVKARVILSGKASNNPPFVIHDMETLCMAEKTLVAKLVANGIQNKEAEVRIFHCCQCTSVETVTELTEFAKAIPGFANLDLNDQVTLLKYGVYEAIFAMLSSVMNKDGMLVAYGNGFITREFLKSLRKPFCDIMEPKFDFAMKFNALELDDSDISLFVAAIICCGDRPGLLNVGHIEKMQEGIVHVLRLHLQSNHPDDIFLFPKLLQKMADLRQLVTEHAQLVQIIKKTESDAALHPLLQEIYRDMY
In short: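 Enzyme-fragment complementation assay in which ligand-bound PPARalpha translocates and forms an active enzyme that generates chemiluminescence. Cells were plated overnight, exposed to compound for 6 hr at 37 C, and then given detection reagent for 60 min at room temperature.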

[11] = qHTS assay for small molecule agonists of the antioxidant response element (ARE) signaling pathway measured by Nrf2-dependant transcriptional activity (AID 720636; active = well fitted curve in the direction sought with a large enough effect in the repeat runs; an effect the other way counts as inactive or inconclusive; note: potency is the fitted concentration of half-maximal effect; for activation: % of control where 0% means no effect)
In short: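 Nrf2-dependent transcription read as ONE-Glo luciferase signal from ARE-luc HepG2 reporter cells after 16 hr compound treatment at 37 C, 5% CO2, in assay medium with 1% dialyzed FBS.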

[12] = qHTS assay for small molecule agonists of the antioxidant response element (ARE) signaling pathway measured by Nrf2-dependant transcriptional activity - cell viability counter screen (AID 720653; active = well fitted curve in the direction sought with a large enough effect in the repeat runs; an effect the other way counts as inactive or inconclusive; note: % is set by controls: 0 for no effect and ±100 for the full control effect); settings: ARE-bla HepG2 viability, CellTiter-Glo ATP luminescence, 16 h; max response: stronger effect = lower value
In short: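 ARE-bla HepG2 cells treated with compounds for 16 h at 37C; this counter screen measures viability as intracellular ATP by CellTiter-Glo luminescence after 30 min at room temperature.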

[13] = qHTS assay for cell viability of HEK293 cells (AID 743288; active = well fitted curve in the direction sought with a large enough effect; an effect the other way counts as inactive or inconclusive; note: nearly all actives have a fitted effect of over 50% in size; note: potency is the fitted concentration of half-maximal effect; for max response: % is set by controls: 0 for no effect and ±100 for the full control effect); settings: ATP luminescence (CellTiter-Glo), 18 h; max response: stronger effect = lower value
In short: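 Environmental chemicals tested in qHTS format against parental HEK293 cells; 18 h treatment, 37 C; read-out ATP luminescence (CellTiter-Glo), 30 min RT development.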

[14] = molecular target: Nuclear receptor subfamily 1 group I member 2 (Rattus norvegicus) (UniProt Q9R1A7); assay: qHTS assay for small molecule activators of the rat pregnane X receptor (rPXR) signaling pathway (AID 651751; call rule not given here; note: 0% is about no effect); settings: rPXR reporter cells, luciferase (One-Glo), 24 h
Chain of Nuclear receptor subfamily 1 group I member 2 (Rattus norvegicus) (Q9R1A7 whole entry, looked up): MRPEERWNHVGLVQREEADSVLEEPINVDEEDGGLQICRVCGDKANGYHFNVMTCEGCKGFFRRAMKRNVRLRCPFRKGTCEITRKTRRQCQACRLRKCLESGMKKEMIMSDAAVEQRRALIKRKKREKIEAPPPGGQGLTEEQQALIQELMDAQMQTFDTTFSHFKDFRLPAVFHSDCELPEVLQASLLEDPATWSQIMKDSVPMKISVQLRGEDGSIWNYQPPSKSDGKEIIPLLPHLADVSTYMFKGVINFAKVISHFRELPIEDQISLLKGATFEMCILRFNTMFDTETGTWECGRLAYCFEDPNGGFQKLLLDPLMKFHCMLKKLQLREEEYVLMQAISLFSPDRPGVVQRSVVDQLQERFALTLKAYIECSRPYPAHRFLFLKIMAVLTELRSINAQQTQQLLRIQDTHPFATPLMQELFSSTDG

[15] = molecular target: Glucocorticoid receptor (Homo sapiens) (UniProt P04150); assay: qHTS assay for small molecule antagonists of glucocorticoid receptor signaling (AID 588533; active = well fitted inhibition curve with a large enough effect in the signal ratio, with a control signal flat, not every such curve was filed as active; the % refers to the signal ratio;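 note: cells stimulated with 2 nM dexamethasone as agonist; % is set by controls: 0 for no effect and ±100 for the full control effect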)
In short: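 Antagonist-mode qHTS: compound titrations added to GRE-bla HeLa cells, then dexamethasone 2 nM final; 18 h, 37 C. CCF4 FRET fluorescence normalized to dexamethasone and DMSO; IC50 from Hill fit.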

[16] = qHTS assay for small molecule agonists of the antioxidant response element (ARE) signaling pathway (AID 651741; active = well fitted activation curve with a large enough effect in the signal ratio; the % refers to the signal ratio; note: potency is the fitted concentration of half-maximal effect)
In short: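 CellSensor ARE-bla HepG2 cells (2,000/well) carrying ARE-driven beta-lactamase, exposed 16 h at 37 C. LiveBLAzer B/G FRET substrate added for 2 h at room temperature; fluorescence intensity read.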

[17] = qHTS assay for cell viability of the p53RE-bla HCT-116 cell line (AID 743292; active = well fitted curve in the direction sought with a large enough effect; an effect the other way counts as inactive or inconclusive; note: potency is the fitted concentration of half-maximal effect; nearly all actives have a fitted effect of over 55% in size)
In short: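 ATP-based luminescent viability (CellTiter-Glo, 30 min RT) after 16 h compound treatment at 37 C of p53RE-bla HCT-116 cells, seeded at 4,000 cells/well and rested 5 h before dosing.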

[18] = qHTS assay for small molecule activators of the human pregnane X receptor (PXR) signaling pathway (AID 720659; call rule not given here; note: 0% is about no effect)

CC(c1ccc(O)cc1)(c1ccc(O)cc1)c1ccc(O)cc1
activation [1]: 12.5% | activation [2]: -5.2% | outcome [3]: inactive | outcome [4]: inactive | Potency [5]: inactive | activity change % (negative = inhibition) [6]: -15% | activation [7]: -9.57% | activation [8]: 2.37% | activation [9]: -4% | max response [10]: -5.19% | Potency [11]: inactive | max response [12]: -3.26% | max response [13]: -0.68% | max response [14]: -0.575%

C1CC[CH]([Sn]([CH]2CCCCC2)[CH]2CCCCC2)CC1
activation [1]: 0.852% | activation [2]: -10.4% | Potency [15]: inactive | Potency [5]: inactive | Potency [16]: 19.3 µM (active) | activation [7]: -8.17% | activation [9]: 3.62% | max response [10]: -0.731% | Potency [11]: 13.7 µM (active) | Potency [13]: 31.6 µM (active) | Potency [17]: 39.8 µM (active) | outcome [18]: inactive

O=S(=O)(O)c1cc(S(=O)(=O)O)c2c(N=Nc3ccccc3)c(O)ccc2c1
activation [1]: 2.46% | outcome [3]: inactive

COC(=O)c1cccc(C)c1S(=O)(=O)NC(=O)Nc1nc(OCC(F)(F)F)nc(N(C)C)n1
activation [1]: -2.17% | outcome [3]: inactive

C1CCOC1
activation [1]: -4.53% | outcome [3]: inactive

COc1nc(C)nc(NC(=O)NS(=O)(=O)c2ccccc2OCCCl)n1
activation [1]: -2.13% | outcome [3]: inactive
